Rows were chosen to be rich in hits. Some 0.54% of all compounds tested hit in one or more screens of this group.
C1s inh: human complement C1s inhibition; P09871; purified C1s, fluorogenic AMC substrate, pooled mixtures; mean inhibition % of two 10-compound mixtures (stronger effect = higher value), % at 5 µM (by protocol); hit rate 0.16% among 62,000;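 active means inhibition above 20% in each of the two 10-compound mixture wells holding the compound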
CatB mixtures: human cathepsin B inhibition by mixtures; inhibition, %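 (ten-compound pools at 5 µM per compound and 50 µM total)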; Purified cathepsin B, AMC dipeptide fluorescence, compound mixtures; hit rate 0.06% among 62,000; P07858; in the data active means inhibition above about 22%, passing the limit was not always enough; inconclusive means no clear call, values can overlap the other calls
CatB block: inhibitors of human cathepsin B; P07858; purified cathepsin B, fluorogenic substrate, fluorescence; inhibition, %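 (tested at 10 µM)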; hit rate 0.1% among 63,000; AID 453; in the data active means inhibition above about 21%
CatG inh: cathepsin G (human) inhibition; P08311; purified enzyme, AMC-tetrapeptide fluorescence, pooled mixtures; inhibition, % at 5 µM (by protocol); hit rate 0.2% among 62,000; AID 581;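 active means inhibition above 20% in each of the two mixture wells holding the compound; inactive means inhibition of 20% or less in either well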
CatL block: inhibitors of human cathepsin L; P07711; purified cathepsin L, fluorogenic substrate, fluorescence; inhibition, %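 (tested at 10 µM)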; hit rate 0.17% among 58,000; AID 460; in the data active means inhibition above about 45%
Target sequence (P07711 114-288 limits assumed): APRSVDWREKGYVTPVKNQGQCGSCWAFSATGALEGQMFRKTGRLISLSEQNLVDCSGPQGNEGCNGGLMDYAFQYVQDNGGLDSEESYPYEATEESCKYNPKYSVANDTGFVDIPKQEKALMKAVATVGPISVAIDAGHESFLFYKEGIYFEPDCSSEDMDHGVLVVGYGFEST
Target sequence (P07711 292-333 limits assumed): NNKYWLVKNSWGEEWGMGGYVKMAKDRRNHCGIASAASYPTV
CatS block: human cathepsin S inhibition | P25774 | recombinant cathepsin S, AMC dipeptide fluorescence, pooled mixtures | inhibition, %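 (tested at 5 µM per compound within 10-compound mixtures)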 | hit rate 0.06% among 62,000; in the data active means inhibition above about 32%, passing the limit was not always enough; inconclusive means no clear call, values can overlap the other calls
Target sequence (P25774 115-331 limits assumed): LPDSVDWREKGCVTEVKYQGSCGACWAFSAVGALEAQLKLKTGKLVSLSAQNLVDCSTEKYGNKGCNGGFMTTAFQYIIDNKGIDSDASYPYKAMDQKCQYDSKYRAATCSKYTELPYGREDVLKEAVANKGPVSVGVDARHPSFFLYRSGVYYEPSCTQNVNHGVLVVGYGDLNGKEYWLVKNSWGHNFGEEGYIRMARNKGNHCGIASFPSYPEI
Numbers stand for hits; – = inactive; ? = inconclusive; · = no result given.

SMILES | C1s inh | CatB mixtures | CatB block | CatG inh | CatL block | CatS block
O=C(OC(C(=O)NCc1cccs1)c1ccccn1)c1cccs1 (configuration not stated) | – | 28.5 | 35.0 | – | – | –
COc1ccc(C)cc1NC(=O)CCN1CCCC1 | – | – | – | – | – | –
COc1ccc(S(=O)(=O)N(C)CC(=O)N2CCC(C(N)=O)CC2)cc1Cl | – | – | – | – | – | –
CCCCC(=O)Nc1ccc(NC(=O)c2cccnc2)cn1 | 21 | – | – | – | – | –
COc1ccc(Nc2nc3c(c(=O)n(C)c(=O)n3C)n2CCO)cc1 | – | – | – | – | – | –
CN(C1CCCCC1)S(=O)(=O)c1ccc(Cl)c(C(=O)O)c1 | – | – | – | – | 48 | –
Cc1cc(NC(=O)c2noc3c2CCc2ccccc2-3)n(-c2ccccc2)n1 | – | – | – | 59 | · | –
CC(=O)Oc1oc(-c2ccccc2)nc1/C=N/c1ccccn1 | · | · | – | · | – | ·
O=C(Oc1ccc(N2C(=O)CCC2=O)cc1)c1ccco1 | – | – | – | – | – | –
N#Cc1ccc(CN2CCN(C(=O)c3ccccc3)CC2)c(Cl)c1 | – | – | – | – | – | –
Cc1ccc(N(CC(=O)NC2CCC(C)CC2)S(=O)(=O)c2cccnc2)cc1 (configuration not stated) | – | – | – | – | 72 | –
COCCNC(=O)c1noc2c1CCc1cc(OC)ccc1-2 | – | – | – | 50 | – | –
COc1ccc(S(=O)(=O)n2nc(OC(=O)c3ccccc3)cc2N)cc1 | – | 29.1 | 39.1 | 35.0 | – | –
COc1ccccc1-c1cc(C(=O)NCc2ccccc2)no1 | – | – | – | 51.1 | – | –
CCOC(=O)CCc1nc2ccccc2[nH]1 | – | – | – | – | – | –
Clc1ccc(CSc2nnc(-c3cccnc3)n2Cc2ccco2)c(Cl)c1 | – | – | – | – | – | –
O=C1CSC(=Nc2ccc(O)cc2)N1c1ccc(O)cc1 | – | – | – | 39.1 | – | –
COc1ccc(NC(C)=O)cc1NC(=O)CN1CCN(CC(=O)Nc2ccc(Cl)cc2)CC1 | – | – | – | – | – | –
COc1ccc(N2CCC(CNC(=O)Nc3ccc(C)c(C)c3)C2)cc1 (configuration not stated) | – | – | 41 | – | – | –
COc1ccccc1-c1cc(C(=O)NCc2ccc(F)cc2)no1 | – | – | – | · | – | –
Cn1c(C(=O)NCCN2CCOCC2)cc2c(=O)n(C)c3ccccc3c21 | – | – | – | – | · | 80.8
COc1ccccc1N=Cc1nc(-c2ccccc2)oc1OC(C)=O | – | 32.8 | 40.6 | 26.4 | – | –
COc1ccccc1NC(=O)CSc1nnc(-c2ccccn2)n1Cc1ccco1 | – | – | – | 31 | – | –
COc1ccc(S(=O)(=O)n2nc(OC(=O)c3ccco3)cc2N)cc1 | 30.3 | 67.5 | 78.2 | – | – | –
COc1ccc(CC(=O)OCc2cc3ccccc3[nH]c2=O)cc1 | 67.4 | – | – | – | – | –
SMILES | C1s inh | CatB mixtures | CatB block | CatG inh | CatL block | CatS block
CCOC(=O)Cc1csc(NS(=O)(=O)c2ccc3c4c(cccc24)C(=O)N3CC)n1 | – | – | – | – | – | 55.2
Cc1ccc(/C=N/c2sc3c(c2C#N)CCCCC3)o1 | – | – | – | – | – | –
COc1ccc2nc(/N=C\N(C)C)sc2c1 | – | – | 41 | – | – | –
COc1ccc(CNC(=O)c2noc3c2CCCC3)cc1 | – | – | – | – | – | –
Cc1ccc(/C=N/c2sc3c(c2C#N)CCC3)s1 | – | – | – | – | 104.8 | –
O=C(NCCCN1CCN(Cc2ccccc2)CC1)C1CCN(c2nnc(-n3cccc3)s2)CC1 | – | – | – | – | 63.8 | –
O=C(CSc1n[nH]c(-c2ccc(S(=O)(=O)N3CCCCC3)cc2)n1)Nc1nccs1 | – | – | – | – | – | –
COc1cccc(N2C(=O)N(c3ccccc3)C3CS(=O)(=O)CC32)c1 (configuration not stated) | – | – | – | – | – | –
COc1ccc(S(=O)(=O)n2nc(OC(=O)c3ccc(C)cc3)cc2N)cc1 | – | 31.7 | 48.7 | 32.3 | – | –
Cc1ccc(C(=O)c2coc3ccc(O)c(CN4CCN(C)CC4)c23)cc1 | – | – | – | – | – | –
O=C(COC(=O)c1ccccc1S(=O)(=O)N1CCCCC1)NCC(F)(F)F | – | – | – | – | – | –
COc1ccc(S(=O)(=O)n2nc(OC(=O)c3cccs3)cc2N)cc1 | – | 68.4 | 76.0 | 37.5 | – | –
Cc1cc(NC(=O)Nc2cc(C)nn2-c2ccccc2)n(-c2ccccc2)n1 | – | – | – | – | – | –
COc1ccc(C(=O)NCCCn2ccnc2)cc1 | – | – | – | – | · | –
CC(C)(C)C(=O)Oc1cc(N)n(S(=O)(=O)c2ccccc2)n1 | – | – | – | – | – | –
CC(=O)NC(Cc1ccccc1C)C(=O)NC1CCN(c2c3c(nc4ncnn24)CCC3)CC1 (configuration not stated) | – | – | – | – | – | –
COCC(C)NC(=O)c1noc2c1CCc1cc(OC)ccc1-2 (configuration not stated) | – | – | – | 39 | – | –
COc1ccc(C)cc1NC(=O)CSc1nnc(-c2ccccn2)n1Cc1ccco1 | – | – | – | – | – | –
COc1ccc(Cl)cc1NC(=O)CCN1CCN(c2ccccc2C)CC1 | 67 | – | – | – | – | –
CCN1C(=O)c2cccc3cccc1c23 | – | – | – | – | – | –
COc1ccccc1-c1cc(C(=O)NCc2ccc(Cl)cc2)no1 | – | – | – | 45.7 | – | –
Cc1ccc(S(=O)(=O)n2nc(OC(=O)c3c(-c4ccccc4Cl)noc3C)cc2N)cc1 | – | – | – | – | – | –
N#Cc1ccsc1NC(=O)c1cnccn1 | – | – | 65.5 | – | – | –
COCCNC(=O)C(c1cccc(OC)c1)N(C(=O)Cn1nnc2ccccc21)c1cccnc1 (configuration not stated) | – | – | 23.0 | – | – | –
CCOc1ccc(C(C)(C)C)cc1S(=O)(=O)N1CC(C)OC(C)C1 (configuration not stated) | – | – | – | – | – | –
COc1cc(-c2nnc(SCC(=O)c3cc(C)n(CC4CCCO4)c3C)o2)cc(OC)c1OC (configuration not stated) | 22.4 | – | – | – | – | –
COc1ccc2c(c1)CCc1c(C(=O)NCc3ccco3)noc1-2 | – | – | – | 56 | – | –
COc1ccc(N(CC(=O)NC2CCCCC2)S(=O)(=O)c2cccnc2)cc1 | – | – | – | – | – | –
CCCN(CCC)CCNC(=O)C(NS(=O)(=O)c1ccc2c(c1)CCC(=O)N2)c1ccccc1 (configuration not stated) | – | – | – | – | – | 81.7
O=C(CSc1nc2ccccc2[nH]1)NCc1ccco1 | – | – | – | – | – | –
